In assay [1] the target is 6-phosphogluconate dehydrogenase, decarboxylating (Homo sapiens) (UniProt P52209). In words: inhibition of human phosphogluconate dehydrogenase – biochemical, recombinant enzyme, NADPH absorbance, primary screen (AID 1159550;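 active = at least 20% inhibition of 6-phosphogluconate dehydrogenase activity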). As to conditions: recombinant 6PGD, NADPH absorbance 341 nm; at 10 µM; stronger effect = higher value.
Assay [2] can be described thus: EMT-state selective cytotoxicity in co-culture – imaging, PC-3E GFP, TEM4-18 mCherry, primary screen (AID 1345086;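 active = compounds killing one labelled cell type while sparing the other, by normalised counts and ratio limits, not self-fluorescent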;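 for all read-outs here: cells exposed to compound for 72 h before imaging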;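 for red/green cell ratio (normalised): normalised mesenchymal count divided by normalised epithelial count so high means epithelial killing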). Conditions: PC-3E GFP / TEM4-18 mCherry co-culture, imaging cell counts, at 1 µM; for red/green cell ratio (normalised): actives lie on both sides, counts scaled to control wells, 1 = unselective.
Assay [3] can be described thus: viability loss with induced miR-34 in A549 – imaging, A549 dox-inducible miR-34, nuclei and caspase counts, primary screen (AID 1347080;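 active = compounds whose cell count with miR-34 switched on is under 0.7 times the count with it off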). As to conditions: A549 miR-34 inducible, Hoechst nuclei count, 48 h.
The nature of assay [4]: MELAS cybrid and Rieske KO viability enhancers – cell-based, MELAS cybrids, Rieske KO mouse fibroblasts, CellTiter-Glo, primary screen (AID 1508586;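 active = mean z-score across replicates of 1.96 or higher in either the MELAS or the Rieske mutant cell line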;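 note: z relative to plate mean and SD of compound and empty wells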). Conditions: low glucose. For orientation: Cellular ATP, detected with luciferase, serves as a proxy for viable cell number.
A short description of assay [5]: drug combination growth inhibition, ovarian cancer – cell-based, oncology-focused library, rucaparib conditional, profiling panel (AID 1508598). As to conditions: patient-derived ovarian cancer cells, CellTiter-Glo viability, 144 h, stronger effect = lower value.
Assay [6] addresses Mitogen-activated protein kinase 7 (Homo sapiens) (UniProt Q13164). Nature of the assay: Gal4-ERK5 driven luciferase induction – cell-based, HTS, primary screen (AID 1508626;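 active = luciferase signal above three times the same-plate solvent-only control wells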;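 note: luciferase driven by Gal4-ERK5 fusion binding five Gal4 sites before minimal TATA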). Conditions: HeLa Gal4-ERK5 transactivation, 18 h, at 5 µM, stronger effect = higher value.
Assay [7] in a line: blockers of polyQ-driven CASP3 activation – cell-based (AID 1583). Conditions: polyglutamine-induced caspase-3 activation, cell assay; stronger effect = higher value;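 tested at 10 µM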.
The nature of assay [8]: yeast 75Q aggregation reduction – 75Q-TubU reporter (AID 1593). As to conditions: Yeast 75Q polyglutamine aggregation reporter.
The nature of assay [9]: restoration of touch response, mutant HTT neurons – whole organism, C. elegans mechanosensory neurons, N-terminal huntingtin (AID 1599). As to conditions: C. elegans polyQ-huntingtin mechanosensory neurons, stronger effect = higher value.
Assay [10] can be described thus: blockers of cytochrome c efflux from mitochondria – biochemical, purified mitochondria (AID 1603).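 Note: mouse liver mitochondria challenged with calcium chloride; signal normalized to the plate average as 100%.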 As to conditions: stronger effect = lower value.
Assay [11] in a line: polyglutamine aggregate formation blockers (AID 1604). Conditions: polyglutamine-induced protein aggregation inhibition assay; stronger effect = higher value; tested at 2.5 µM.
Assay [12] in a line: glutamate transport activators, MN-1 cells, MN-1 cell line (AID 1612).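 Note: tested at 1 µM final; 0% = mean of DMSO vehicle wells on each plate; positive means more glutamate uptake than control and negative means less.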 Conditions: MN-1 motor neuron cells, stronger effect = higher value.
Assay [13] can be described thus: GFP-Q80 aggregate reduction, neuronal-like cells, cell-based, NGF-treated PC12, GFPQ80 (AID 1614).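 Note: lower means fewer inclusions and 0 means no inclusions at all.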 Conditions: PC12 NGF-treated GFP-polyQ80 inclusion reduction.
Assay [14] in a line: 75Q-TubH aggregate inhibition, S. cerevisiae, yeast (AID 1616). As to conditions: S. cerevisiae 75Q-TubH polyglutamine aggregation suppression; stronger effect = higher value.
A short description of assay [15]: P. berghei load reduction in hepatocytes – cell-based, HepG2, luciferase luminescence, HepG2 viability, primary screen (AID 624349; in the data active = parasite load remaining mostly below about 12%, no sharp cut-off; inactive = mostly above about 10%;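 note: 100% = mean of DMSO negative control wells on the same plate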). Conditions: P. berghei liver stage in HepG2, luciferase luminescence, concentration not given here; parasite load remaining: stronger effect = lower value; viability: measured here: HepG2 viability without parasites.
Assay [16] addresses NAD(+) hydrolase SARM1 (Homo sapiens) (UniProt Q6SZW1). Nature of the assay: blocking NAD cleavage by SARM1 SAM-TIR – cell lysate, NAD-Glo luminescence (AID 1508614;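 active = compound whose remaining NAD level is above about 45 nM, limit read from the data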;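 note: higher remaining NAD means stronger inhibition of SARM1 NADase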). As to conditions: SAM-TIR HEK293T lysate NADase, at 1 µM, stronger effect = higher value.
Assay [17] can be described thus: blockers of cellular phospholipid synthesis – cell-based, LOPAC library, screen 4, primary screen (AID 1347384; call rule not given here). Conditions: animal cells, phospholipid biosynthesis inhibition screen; at 10 µM.
The nature of assay [18]: galactose survival enhancers in mitochondrial complex I cybrids – cell-based, galactose medium, ATP luminescence, primary screen (AID 1645843;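 active = z-score of at least 1.8 in each of two replicates, scored against plate mean and spread of sample wells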;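 note: positive z means more ATP and so rescue of galactose-driven cybrid death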). As to conditions: complex I mutant cybrid cells, 72 h, stronger effect = higher value.
Where [19] appears, read: measured here: epithelial PC-3E GFP cell survival.
The mark [20] stands for this setting: measured here: mesenchymal TEM4-18 mCherry cell survival.
Setting [21] is: stronger effect = lower value, cell number ratio, induced over uninduced.
Setting [22] is: measured here: relative caspase fold change +Dox/-Dox.
The mark [23] stands for this setting: measured here: total cells with miR-34 induction, stronger effect = lower value.
The mark [24] stands for this setting: measured here: total cells without miR-34 induction.
Setting [25] is: MELAS cybrid survival, CellTiter-Glo 48 h, stronger effect = higher value.
Setting [26] is: Rieske KO mouse fibroblast survival, CellTiter-Glo 72 h.

Data on four compounds can be found in PubChem BioAssay.

Where “and” joins values, the source holds several entries; their conditions need not be identical. Equal entries are not always repeated. For part of these data: Measured potencies and affinities stand elsewhere. Calls of active or inactive are those of the source.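 Rule for the calls, unless noted: active = normalized viability below 100% at a tested concentration; inactive = the rest.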

Chain of Mitogen-activated protein kinase 7 (Homo sapiens) (Q13164 whole entry, looked up, the tested form may be a part): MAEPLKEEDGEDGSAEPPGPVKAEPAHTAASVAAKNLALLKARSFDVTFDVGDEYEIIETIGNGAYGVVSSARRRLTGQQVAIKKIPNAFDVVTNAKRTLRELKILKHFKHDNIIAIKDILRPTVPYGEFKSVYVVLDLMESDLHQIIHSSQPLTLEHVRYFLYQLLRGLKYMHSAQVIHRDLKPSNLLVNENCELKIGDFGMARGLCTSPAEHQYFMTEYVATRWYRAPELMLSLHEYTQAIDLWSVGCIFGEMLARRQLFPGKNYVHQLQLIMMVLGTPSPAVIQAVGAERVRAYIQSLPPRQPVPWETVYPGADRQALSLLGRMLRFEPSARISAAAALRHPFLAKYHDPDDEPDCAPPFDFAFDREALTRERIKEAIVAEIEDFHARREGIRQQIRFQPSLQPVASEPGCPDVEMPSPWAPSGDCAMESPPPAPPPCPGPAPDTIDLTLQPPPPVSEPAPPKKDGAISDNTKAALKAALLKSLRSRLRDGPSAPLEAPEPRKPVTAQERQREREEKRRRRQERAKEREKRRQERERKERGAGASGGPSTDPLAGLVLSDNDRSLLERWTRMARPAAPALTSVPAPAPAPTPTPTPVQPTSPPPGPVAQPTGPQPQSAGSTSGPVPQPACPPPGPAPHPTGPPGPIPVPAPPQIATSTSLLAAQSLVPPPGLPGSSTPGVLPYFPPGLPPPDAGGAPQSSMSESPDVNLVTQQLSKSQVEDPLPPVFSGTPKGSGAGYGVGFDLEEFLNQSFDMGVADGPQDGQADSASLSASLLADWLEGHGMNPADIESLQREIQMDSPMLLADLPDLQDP
Chain of 6-phosphogluconate dehydrogenase, decarboxylating (Homo sapiens) (P52209 whole entry, looked up): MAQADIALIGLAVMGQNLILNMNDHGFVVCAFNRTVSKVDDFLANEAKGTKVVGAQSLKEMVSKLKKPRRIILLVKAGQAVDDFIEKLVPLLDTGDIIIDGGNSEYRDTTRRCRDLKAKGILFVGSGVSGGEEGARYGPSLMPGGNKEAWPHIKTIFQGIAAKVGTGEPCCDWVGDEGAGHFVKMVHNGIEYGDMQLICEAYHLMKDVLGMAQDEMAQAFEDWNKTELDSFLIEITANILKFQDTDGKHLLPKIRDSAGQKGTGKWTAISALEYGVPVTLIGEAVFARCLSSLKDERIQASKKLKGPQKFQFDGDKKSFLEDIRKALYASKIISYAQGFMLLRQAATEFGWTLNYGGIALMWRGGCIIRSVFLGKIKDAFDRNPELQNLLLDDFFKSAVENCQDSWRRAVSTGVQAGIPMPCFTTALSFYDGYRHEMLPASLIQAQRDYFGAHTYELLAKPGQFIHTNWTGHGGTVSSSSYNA
Chain of NAD(+) hydrolase SARM1 (Homo sapiens) (Q6SZW1 whole entry, looked up): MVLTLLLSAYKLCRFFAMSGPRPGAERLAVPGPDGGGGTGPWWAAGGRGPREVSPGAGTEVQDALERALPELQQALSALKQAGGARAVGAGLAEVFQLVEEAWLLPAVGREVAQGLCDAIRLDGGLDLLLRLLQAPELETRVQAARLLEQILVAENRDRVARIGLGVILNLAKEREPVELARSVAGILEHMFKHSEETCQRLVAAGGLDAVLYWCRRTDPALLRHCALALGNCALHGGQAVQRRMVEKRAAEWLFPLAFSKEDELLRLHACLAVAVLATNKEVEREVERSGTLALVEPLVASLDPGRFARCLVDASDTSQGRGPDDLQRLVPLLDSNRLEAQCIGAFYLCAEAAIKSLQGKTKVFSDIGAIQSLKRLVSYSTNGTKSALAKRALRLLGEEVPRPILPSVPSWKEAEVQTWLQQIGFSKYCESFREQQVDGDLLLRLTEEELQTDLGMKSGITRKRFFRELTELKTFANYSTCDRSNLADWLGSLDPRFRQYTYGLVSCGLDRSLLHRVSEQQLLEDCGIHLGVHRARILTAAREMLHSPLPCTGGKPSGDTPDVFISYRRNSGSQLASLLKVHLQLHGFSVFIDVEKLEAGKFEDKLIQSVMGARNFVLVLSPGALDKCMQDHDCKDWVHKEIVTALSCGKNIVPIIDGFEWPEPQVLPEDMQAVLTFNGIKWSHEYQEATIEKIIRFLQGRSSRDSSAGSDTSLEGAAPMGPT

Consider `c1ccc2c(Cc3c[nH]c4ccccc34)c[nH]c2c1`, for which the inhibition (in general, the change of the read-out against control, counted positive when it falls) in assay [1] was 2.37% (inactive). Besides, the red/green cell ratio (normalised) in assay [2] is 0.91 (inactive). Besides, the normalised cell number was found to be 1.11 in assay [2] (setting [19]) and 1.01 in [2] (setting [20]). Besides, the fold change in [3] (setting [21]) is 0.926 (inactive); in [3] (setting [22]), 0.966. For the same compound, the cell count in [3] (setting [23]) came to 4780; in assay [3] (setting [24]), 5160.

On to `Cc1cc(O)c2c(c1)C(=O)c1cccc(O)c1C2=O`, for which the inhibition in assay [1] was 2.69% (inactive). Moreover, in [2], the red/green cell ratio (normalised) was 1.03 (inactive). For the same compound, the normalised cell number in [2] (setting [19]) turned out to be 0.99; in assay [2] (setting [20]), 1.02. For the same compound, the fold change is 0.938 (inactive) in assay [3] (setting [21]) and 0.889 in [3] (setting [22]). Moreover, the cell count in assay [3] (setting [23]) was 10200; in assay [3] (setting [24]) it was 10900. Also, the z-score is -0.322 (inactive) in assay [4] (setting [25]) and 0.837 in assay [4] (setting [26]). In addition, the viability (usually a read-out of living cells in per cent, often relative to untreated cells) in assay [5] (at 0.000305 µM, OCI-C5x cells, with rucaparib 10 µM, 100% = cells with rucaparib alone) is 120% (inactive); in [5] (at 0.000305 µM, OCI-C5x cells, without rucaparib), 106% (inactive); in assay [5] (at 0.000305 µM, OCI-P5x cells, with rucaparib 20 µM, 100% = cells with rucaparib alone) it was 93.2% (active); in [5] (at 0.000305 µM, OCI-P5x cells, without rucaparib), 92.5% (active); in assay [5] (at 0.00122 µM, OCI-C5x cells, with rucaparib 10 µM, 100% = cells with rucaparib alone) it was 115% (inactive); in [5] (at 0.00122 µM, OCI-C5x cells, without rucaparib) it was 113% (inactive). The viability in [5] (at 0.00122 µM, OCI-P5x cells, with rucaparib 20 µM, 100% = cells with rucaparib alone) is 92.4% (active); in [5] (at 0.00122 µM, OCI-P5x cells, without rucaparib), 95.7% (active); in assay [5] (at 0.00488 µM, OCI-C5x cells, with rucaparib 10 µM, 100% = cells with rucaparib alone), 117% (inactive); in assay [5] (at 0.00488 µM, OCI-C5x cells, without rucaparib), 112% (inactive); in assay [5] (at 0.00488 µM, OCI-P5x cells, with rucaparib 20 µM, 100% = cells with rucaparib alone) it was 94.8% (active); in assay [5] (at 0.00488 µM, OCI-P5x cells, without rucaparib) it was 102% (inactive). Moreover, the viability is 115% (inactive) in [5] (at 0.0195 µM, OCI-C5x cells, with rucaparib 10 µM, 100% = cells with rucaparib alone); 103% (inactive) in assay [5] (at 0.0195 µM, OCI-C5x cells, without rucaparib); 104% (inactive) in assay [5] (at 0.0195 µM, OCI-P5x cells, with rucaparib 20 µM, 100% = cells with rucaparib alone); 104% (inactive) in assay [5] (at 0.0195 µM, OCI-P5x cells, without rucaparib); 112% (inactive) in assay [5] (at 0.0781 µM, OCI-C5x cells, with rucaparib 10 µM, 100% = cells with rucaparib alone); 113% (inactive) in [5] (at 0.0781 µM, OCI-C5x cells, without rucaparib). Besides, the viability in [5] (at 0.0781 µM, OCI-P5x cells, with rucaparib 20 µM, 100% = cells with rucaparib alone) is 105% (inactive); in assay [5] (at 0.0781 µM, OCI-P5x cells, without rucaparib), 107% (inactive); in [5] (at 0.313 µM, OCI-C5x cells, with rucaparib 10 µM, 100% = cells with rucaparib alone), 102% (inactive); in assay [5] (at 0.313 µM, OCI-C5x cells, without rucaparib), 104% (inactive); in assay [5] (at 0.313 µM, OCI-P5x cells, with rucaparib 20 µM, 100% = cells with rucaparib alone), 101% (inactive); in assay [5] (at 0.313 µM, OCI-P5x cells, without rucaparib), 109% (inactive). The viability in assay [5] (at 1.25 µM, OCI-C5x cells, with rucaparib 10 µM, 100% = cells with rucaparib alone) is 114% (inactive); in [5] (at 1.25 µM, OCI-C5x cells, without rucaparib), 118% (inactive); in assay [5] (at 1.25 µM, OCI-P5x cells, with rucaparib 20 µM, 100% = cells with rucaparib alone), 111% (inactive); in assay [5] (at 1.25 µM, OCI-P5x cells, without rucaparib), 109% (inactive); in assay [5] (at 5 µM, OCI-C5x cells, with rucaparib 10 µM, 100% = cells with rucaparib alone), 121% (inactive); in assay [5] (at 5 µM, OCI-C5x cells, without rucaparib), 114% (inactive). The viability is 97.2% (active) in assay [5] (at 5 µM, OCI-P5x cells, with rucaparib 20 µM, 100% = cells with rucaparib alone) and 108% (inactive) in assay [5] (at 5 µM, OCI-P5x cells, without rucaparib). Also, the luciferase signal in assay [6] is 64 AU (inactive).

With `CC1=C(/C=C/C(C)=C/C=C/C(C)=C/C=C/C=C(C)/C=C/C=C(C)/C=C/C2=C(C)CCCC2(C)C)C(C)(C)CCC1`, the results for the inhibition in [7] and in assay [1] were -13.5% and 2.51% (inactive), respectively. The compound also registered a score in assay [8] of 1.3. Moreover, in [9], the rescue above control was -6.44. In [10], the cytochrome c release ratio turned out to be 0.86. The compound further had an inhibition of aggregation in assay [11] of 42.6%. The glutamate uptake change in [12] was -16.2%. The inclusion score in assay [13] is 2.5. In [14], this compound showed an aggregation suppression score of 0.881. Besides, the parasite load remaining in [15] is 58% (inactive). For the same compound, in assay [15], the viability came to 103%. Besides, the red/green cell ratio (normalised) in [2] is 0.84 (inactive). For the same compound, the normalised cell number in assay [2] (setting [19]) worked out at 1.16; in [2] (setting [20]), 0.98. Further, the fold change is 0.908 (inactive) in assay [3] (setting [21]) and 1.03 in assay [3] (setting [22]). The cell count in [3] (setting [23]) is 11100; in [3] (setting [24]) it was 12200. In addition, the remaining NAD in assay [16] was 10 nM (inactive). In addition, the luciferase signal in assay [6] is 36 AU (inactive).

Consider `CCCc1nn(C)c2c(=O)[nH]c(-c3cc(S(=O)(=O)N4CCN(C)CC4)ccc3OCC)nc12`, for which, in assay [15], the parasite load remaining is 94.8% (inactive) and 65.8% (inactive) and 48% (inactive). Also, the viability in assay [15] was 89.3% and 101% and 108%. Besides, in [1], the inhibition is 6.7% (inactive). In addition, the red/green cell ratio (normalised) in [2] is 0.98 (inactive). For the same compound, the normalised cell number in [2] (setting [19]) came to 1.05; in assay [2] (setting [20]), 1.03. The cell count in [3] (setting [23]) was 10500 and 7310 and 9670. For the same compound, the compound was called inactive in assay [17]. Also, the z-score in assay [4] (setting [25]) was -0.38 (inactive) and -0.0288 (inactive) and 1.25 (inactive); in assay [4] (setting [26]), -0.0156 and 0.388 and 1.37; in [18] it was 0.235 (inactive) and 0.33 (inactive). In addition, the remaining NAD in assay [16] is 10 nM (inactive). For the same compound, in [6], the luciferase signal was 60 AU (inactive).
